# Experimental data taken from PubChem BioAssay AID1159580 (chemical genetic matrix, 2015).
# Among all 5,500 compounds or so, about 2,000 (36%) were called active. Another 18% or so got no clear call; they are omitted. The list shows a part of the results. Values without a mark were called inactive. Rule as the data show it: active = normalized growth mostly below about 0.91 (no sharp cut-off); inconclusive = no clear call, values can overlap the other calls; inactive = mostly above about 0.92.
# Test: chemical genetic growth profiling, strain panel (AID 1159580);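 also: tested at 20 µM; growth read once vehicle control cultures reached saturation at 30 °C; 1 = growth at the plate median or of vehicle wells; lower values mean less growth of the strain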
# Conditions: growth OD
structure (smiles),measurement,setting,value
O=C(O[C@@H]1Cc2c(O)cc(O)cc2O[C@@H]1c1cc(O)c(O)c(O)c1-c1c([C@H]2Oc3cc(O)cc(O)c3C[C@H]2O)cc(O)c(O)c1O)c1cc(O)c(O)c(O)c1,normalized growth,"S. cerevisiae deletion strains, locus YJL187C, strain SWE1 (second series), stronger effect = lower value",0.0786 (active)
same,normalized growth,"S. cerevisiae deletion strains, locus YJL187C, strain SWE1, stronger effect = lower value",0.981
same,normalized growth,"S. cerevisiae deletion strains, locus YKL009W, strain mrt4, stronger effect = lower value",1.08
same,normalized growth,"S. cerevisiae deletion strains, locus YKL068W, stronger effect = lower value",1.03
same,normalized growth,"S. cerevisiae deletion strains, locus YKL085W, strain MDH1 (second series), stronger effect = lower value",0.994
same,normalized growth,"S. cerevisiae deletion strains, locus YKL085W, strain MDH1, stronger effect = lower value",0.994
same,normalized growth,"S. cerevisiae deletion strains, locus YKL160W, strain elf1, stronger effect = lower value",0.968
same,normalized growth,"S. cerevisiae deletion strains, locus YKL190W, strain CNB1, stronger effect = lower value",0.0679 (active)
same,normalized growth,"S. cerevisiae deletion strains, locus YKR001C, strain vps1, stronger effect = lower value",0.487 (active)
same,normalized growth,"S. cerevisiae deletion strains, locus YKR026C, strain gcn3, stronger effect = lower value",1.03
same,normalized growth,"S. cerevisiae deletion strains, locus YKR091W, strain srl3, stronger effect = lower value",1.02
same,normalized growth,"S. cerevisiae deletion strains, locus YLL001W, strain dnm1, stronger effect = lower value",0.986
same,normalized growth,"S. cerevisiae deletion strains, locus YLL026W, stronger effect = lower value",1.03
same,normalized growth,"S. cerevisiae deletion strains, locus YLL041C, strain sdh2, stronger effect = lower value",1.04
same,normalized growth,"S. cerevisiae deletion strains, locus YLR027C, strain aat2, stronger effect = lower value",1
same,normalized growth,"S. cerevisiae deletion strains, locus YLR039C, strain RIC1, stronger effect = lower value",0.136 (active)
same,normalized growth,"S. cerevisiae deletion strains, locus YLR058C, strain SHM2, stronger effect = lower value",0.0917 (active)
same,normalized growth,"S. cerevisiae deletion strains, locus YLR102C, strain apc9, stronger effect = lower value",0.885 (active)
same,normalized growth,"S. cerevisiae deletion strains, locus YLR221C, strain rsa3, stronger effect = lower value",0.989
same,normalized growth,"S. cerevisiae deletion strains, locus YLR258W, strain gsy2, stronger effect = lower value",1.02
same,normalized growth,"S. cerevisiae deletion strains, locus YLR262C, strain YPT6 (second series), stronger effect = lower value",0.89
same,normalized growth,"S. cerevisiae deletion strains, locus YLR262C, strain YPT6, stronger effect = lower value",0.222 (active)
same,normalized growth,"S. cerevisiae deletion strains, locus YLR268W, strain sec22, stronger effect = lower value",0.225 (active)
same,normalized growth,"S. cerevisiae deletion strains, locus YLR320W, strain mms22, stronger effect = lower value",1.01
same,normalized growth,"S. cerevisiae deletion strains, locus YLR330W, strain CHS5, stronger effect = lower value",0.488 (active)
same,normalized growth,"S. cerevisiae deletion strains, locus YLR342W, strain FKS1, stronger effect = lower value",0.957
same,normalized growth,"S. cerevisiae deletion strains, locus YLR357W, strain rsc2, stronger effect = lower value",0.9
same,normalized growth,"S. cerevisiae deletion strains, locus YLR370C, strain arc18, stronger effect = lower value",1
same,normalized growth,"S. cerevisiae deletion strains, locus YLR371W, strain rom2, stronger effect = lower value",0.667 (active)
same,normalized growth,"S. cerevisiae deletion strains, locus YLR384C, strain iki3, stronger effect = lower value",1.02
same,normalized growth,"S. cerevisiae deletion strains, locus YLR418C, strain cdc73, stronger effect = lower value",0.238 (active)
same,normalized growth,"S. cerevisiae deletion strains, locus YML016C, strain PPZ1, stronger effect = lower value",0.0734 (active)
same,normalized growth,"S. cerevisiae deletion strains, locus YML032C, strain rad52, stronger effect = lower value",0.808 (active)
same,normalized growth,"S. cerevisiae deletion strains, locus YML120C, strain ndi1, stronger effect = lower value",1
same,normalized growth,"S. cerevisiae deletion strains, locus YML124C, strain tub3, stronger effect = lower value",0.733 (active)
same,normalized growth,"S. cerevisiae deletion strains, locus YMR058W, strain fet3, stronger effect = lower value",0.455 (active)
same,normalized growth,"S. cerevisiae deletion strains, locus YMR078C, strain ctf18, stronger effect = lower value",0.927
same,normalized growth,"S. cerevisiae deletion strains, locus YMR125W, strain sto1, stronger effect = lower value",1.04
same,normalized growth,"S. cerevisiae deletion strains, locus YMR129W, stronger effect = lower value",1.02
same,normalized growth,"S. cerevisiae deletion strains, locus YMR205C, strain PFK2, stronger effect = lower value",0.978
same,normalized growth,"S. cerevisiae deletion strains, locus YMR223W, strain ubp8, stronger effect = lower value",0.571 (active)
same,normalized growth,"S. cerevisiae deletion strains, locus YMR231W, strain pep5, stronger effect = lower value",0.942
same,normalized growth,"S. cerevisiae deletion strains, locus YMR263W, strain SAP30, stronger effect = lower value",0.386 (active)
same,normalized growth,"S. cerevisiae deletion strains, locus YMR307W, strain GAS1, stronger effect = lower value",0.343 (active)
same,normalized growth,"S. cerevisiae deletion strains, locus YNL067W, strain RPL9B, stronger effect = lower value",0.138 (active)
same,normalized growth,"S. cerevisiae deletion strains, locus YNL071W, strain lat1, stronger effect = lower value",1.02
same,normalized growth,"S. cerevisiae deletion strains, locus YNL128W, strain TEP1, stronger effect = lower value",0.0913 (active)
same,normalized growth,"S. cerevisiae deletion strains, locus YNL153C, strain GIM3, stronger effect = lower value",0.201 (active)
same,normalized growth,"S. cerevisiae deletion strains, locus YNL209W, strain ssb2, stronger effect = lower value",0.822 (active)
same,normalized growth,"S. cerevisiae deletion strains, locus YNL233W, strain BNI4, stronger effect = lower value",0.299 (active)
same,normalized growth,"S. cerevisiae deletion strains, locus YNL248C, strain rpa49, stronger effect = lower value",1.02
same,normalized growth,"S. cerevisiae deletion strains, locus YNL250W, strain rad50, stronger effect = lower value",0.963
same,normalized growth,"S. cerevisiae deletion strains, locus YNL271C, strain bni1, stronger effect = lower value",0.974
same,normalized growth,"S. cerevisiae deletion strains, locus YNL298W, strain CLA4, stronger effect = lower value",1
same,normalized growth,"S. cerevisiae deletion strains, locus YNL307C, strain MCK1, stronger effect = lower value",0.831 (active)
same,normalized growth,"S. cerevisiae deletion strains, locus YNL322C, strain KRE1 (second series), stronger effect = lower value",1.03
same,normalized growth,"S. cerevisiae deletion strains, locus YNR049C, strain mso1, stronger effect = lower value",1.03
same,normalized growth,"S. cerevisiae deletion strains, locus YNR052C, strain pop2, stronger effect = lower value",0.246 (active)
same,normalized growth,"S. cerevisiae deletion strains, locus YOL006C, strain TOP1, stronger effect = lower value",0.168 (active)
same,normalized growth,"S. cerevisiae deletion strains, locus YOL012C, strain htz1",0.228
same,normalized growth,"S. cerevisiae deletion strains, locus YOL147C, strain pex11, stronger effect = lower value",0.662 (active)
same,normalized growth,"S. cerevisiae deletion strains, locus YOR001W, strain rrp6, stronger effect = lower value",0.981
same,normalized growth,"S. cerevisiae deletion strains, locus YOR061W, strain CKA2, stronger effect = lower value",0.163 (active)
same,normalized growth,"S. cerevisiae deletion strains, locus YOR069W, strain VPS5, stronger effect = lower value",0.128 (active)
same,normalized growth,"S. cerevisiae deletion strains, locus YOR070C, strain gyp1, stronger effect = lower value",0.972
same,normalized growth,"S. cerevisiae deletion strains, locus YOR080W, strain dia2, stronger effect = lower value",1.02
same,normalized growth,"S. cerevisiae deletion strains, locus YOR083W, strain WHI5, stronger effect = lower value",0.937
same,normalized growth,"S. cerevisiae deletion strains, locus YOR106W, strain vam3, stronger effect = lower value",0.817 (active)
same,normalized growth,"S. cerevisiae deletion strains, locus YOR136W, strain idh2, stronger effect = lower value",0.645 (active)
same,normalized growth,"S. cerevisiae deletion strains, locus YOR144C, strain elg1, stronger effect = lower value",0.774 (active)
same,normalized growth,"S. cerevisiae deletion strains, locus YOR184W, strain ser1, stronger effect = lower value",0.346 (active)
same,normalized growth,"S. cerevisiae deletion strains, locus YOR265W, strain rbl2, stronger effect = lower value",0.984
same,normalized growth,"S. cerevisiae deletion strains, locus YOR270C, strain vph1, stronger effect = lower value",0.977
same,normalized growth,"S. cerevisiae deletion strains, locus YOR290C, strain snf2, stronger effect = lower value",0.989
same,normalized growth,"S. cerevisiae deletion strains, locus YOR316C, strain cot1, stronger effect = lower value",0.863 (active)
same,normalized growth,"S. cerevisiae deletion strains, locus YPL051W, strain arl3, stronger effect = lower value",0.822 (active)
same,normalized growth,"S. cerevisiae deletion strains, locus YPL078C, strain atp4, stronger effect = lower value",0.99
same,normalized growth,"S. cerevisiae deletion strains, locus YPL106C, strain sse1, stronger effect = lower value",0.941
same,normalized growth,"S. cerevisiae deletion strains, locus YPL240C, strain hsp82, stronger effect = lower value",1
same,normalized growth,"S. cerevisiae deletion strains, locus YPR119W, strain clb2, stronger effect = lower value",0.981
same,normalized growth,"S. cerevisiae deletion strains, locus YPR141C, strain kar3, stronger effect = lower value",0.988
same,normalized growth,"S. cerevisiae deletion strains, locus YPR163C, strain tif3, stronger effect = lower value",0.756 (active)
same,normalized growth,"S. cerevisiae deletion strains, locus YPR167C, strain met16, stronger effect = lower value",0.785 (active)
same,normalized growth,"S. cerevisiae deletion strains, strain wtn01, stronger effect = lower value",0.335 (active)
same,normalized growth,"S. cerevisiae strains, strain wild type, stronger effect = lower value",0.0644 (active)
